High-throughput results (PubChem)
T cruzi growth-1 = T. cruzi intracellular proliferation inhibitors, primary screen, cell-based, beta-gal Tulahuen parasites, NIH3T3 host, luminescence | T. cruzi beta-gal in NIH3T3, GalScreen luminescence, 90 h | inhibition, % at 8.34 µM | 5.9% of 77,000 active | AID 624255, 2012;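 active = mean inhibition above about 93%, with at least 55% of replicates each passing it, limit read from the data, passing the limit was not always enough; inconclusive = only one of those two conditions holds; inactive = neither condition holds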
C diff HTS = C. difficile growth inhibitors, primary screen, HTS; 0.25% of 86,000 active; Clostridium difficile clinical isolate growth, OD600, 24 h; hits give low values; growth activity, negative = inhibition, % at 16 µg/mL (by protocol); AID 1259249, 2017;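 active = mean growth activity at or below -80% and every replicate also at or below -80%; inconclusive = mean at or below -80% but some replicate above -80%; inactive = mean growth activity above -80%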
Pf Dd2 inh = P. falciparum Dd2 growth inhibitors, primary screen, SYBR Green fluorescence, single dose replicates. 72 h; hits give low values. activity change, % at 10 µM. 2.3% of 94,000 active; in the data active = activity change below about -80%; inconclusive = no clear call, values can overlap the other calls
T cruzi growth-2 = T. cruzi intracellular proliferation inhibitors, confirmation, cell-based, NIH3T3 host, beta-gal parasite, luminescence, cherry-pick; AID 651739, 2012; inhibition, % at 8.35 µM; shares compounds with T cruzi growth-1; 72% of 5,600 active; T. cruzi beta-gal in NIH3T3, GalScreen luminescence, 90 h;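 active = mean replicate inhibition above about 95% and at least 55% of replicates individually reaching it, limit read from the data; inconclusive = only one of the two criteria is met; inactive = neither criterion is met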
T cruzi growth-3 = inhibitors of intracellular T. cruzi replication, confirmation, NIH3T3 host cells, beta-gal parasites, cherry-pick, set 2. shares compounds with T cruzi growth-1. T. cruzi beta-gal in NIH3T3, GalScreen luminescence, 90 h. 21% of 5,600 active. inhibition, % at 2.09 µM;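 active = mean inhibition above about 95%, with at least 55% of replicates also reaching it, limit read from the data; inconclusive = meets just one of the two conditions; inactive = meets neither condition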
NIH3T3 tox = cytotoxicity in mouse NIH/3T3 fibroblasts, confirmation, cytotoxicity control for T. cruzi proliferation inhibitor project, cell-based, cherry-pick, single point. shares compounds with T cruzi growth-1. NIH/3T3 viability, CellTiter-Glo ATP luminescence, 90 h. cytotoxicity (signal decrease), % at 8.35 µM. 14% of 5,600 active. AID 651742, 2012;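 active = mean signal decrease across replicates above about 35% based on untreated-well scatter, with enough replicates individually passing, limit read from the data; inconclusive = no rule stated though some were filed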
NIH3T3 tox 2 = NIH/3T3 fibroblast cytotoxicity, confirmation, cytotoxicity control, cell-based, cherry-pick, single point, set 2. shares compounds with T cruzi growth-1. NIH/3T3 viability, CellTiter-Glo ATP luminescence, 90 h. inhibition, % at 24.9 µM. 56% of 5,600 active. AID 651744, 2012;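 active = mean loss of cell viability signal at or above a set limit, and enough replicates individually reaching it; inconclusive = meets only the mean limit or only the replicate share; inactive = meets neither condition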
Large screens that a line does not name were inactive (follow-up assays come after a bar, where shown). Hits are enriched below; roughly 6.7% of the tested compounds scored in any of these assays.

COc1ccc2c3c([nH]c2c1)[C@H](CO)N(C(C)=O)CC31CN(Cc2cc(-c3ccccc3)on2)C1	none (no result: T cruzi growth-1)
Fc1ccccc1-c1ccc(C2[C@@H]3CN(Cc4ccccn4)C[C@H]2N3)cc1 (some centres undefined)	none (no result: T cruzi growth-1)
O=C(NCc1ccc2c(c1)OCO2)[C@@H]1[C@@H](CO)[C@@H]2Cn3c(cccc3=O)[C@H]1N2Cc1cccnc1	none (no result: C diff HTS, Pf Dd2 inh)
CC(=O)N1CC2(C1)[C@@H](c1ccc(-c3ccccc3C)cc1)[C@H](CO)N2C(C)=O	none (no result: T cruzi growth-1)
C/C=C/c1ccc([C@@H]2[C@H](CO)N3CCCCN(C(=O)Nc4ccccc4F)C[C@@H]23)cc1	none
C[C@@H](NC(=O)[C@H]1[C@H](CO)[C@H]2Cn3c(cccc3=O)[C@@H]1N2Cc1ccccc1)c1ccccc1	T cruzi growth-1 101 | T cruzi growth-2 inactive | T cruzi growth-3 inactive | NIH3T3 tox inactive | NIH3T3 tox 2 inactive
C[C@H]1CN([C@@H](C)CO)C(=O)c2cc(NC(=O)Nc3ccc4c(c3)OCO4)ccc2O[C@H]1CN(C)Cc1ccc(Cl)c(Cl)c1	none (no result: C diff HTS)
CO[C@@H]1CN(C)C(=O)c2cc(NC(=O)Nc3ccc(Cl)cc3)ccc2OC[C@H](C)NC[C@H]1C	none
Cc1ccccc1S(=O)(=O)N1CC[C@@H]2[C@H]1c1cc(-c3cccc(F)c3)ccc1N[C@@H]2CO	T cruzi growth-1 107 | T cruzi growth-2 100 | T cruzi growth-3 inactive | NIH3T3 tox inactive | NIH3T3 tox 2 106
C[C@H](CO)N1C[C@H](C)[C@H](CN(C)C(=O)NC2CCCCC2)OCCCC[C@H](C)Oc2ccc(NC(=O)Nc3ccc(C(F)(F)F)cc3)cc2C1=O	none
O=C(NCC1CC1)[C@@H]1[C@@H](CO)[C@@H]2Cn3c(ccc(C4=CCCC4)c3=O)[C@@H]2N1Cc1ccccc1F	none (no result: Pf Dd2 inh)
COc1ccc(S(=O)(=O)Nc2ccc3c(c2)C(=O)N([C@@H](C)CO)C[C@@H](C)[C@@H](CN(C)C(=O)Nc2cccc4ccccc24)OCCCC[C@@H](C)O3)cc1	none (no result: C diff HTS)
COc1ccc(NC(=O)Nc2ccc3c(c2)C(=O)N([C@H](C)CO)C[C@H](C)[C@@H](CN(C)C(=O)Nc2ccc(C(F)(F)F)cc2)OCCCC[C@@H](C)O3)cc1	none
O=C(NCC1CC1)[C@@H]1[C@@H](CO)[C@@H]2Cn3c(cccc3=O)[C@H]1N2C(=O)c1ccccc1	none
COc1ccc(NC(=O)Nc2ccc3c(c2)C(=O)N([C@H](C)CO)C[C@H](C)[C@H](CN(C)C(=O)Nc2ccc(C(F)(F)F)cc2)OCCCC[C@H](C)O3)cc1	T cruzi growth-1 inconclusive | T cruzi growth-2 109 | T cruzi growth-3 99 | NIH3T3 tox inactive | NIH3T3 tox 2 inactive
COc1ccc(S(=O)(=O)Nc2ccc3c(c2)C(=O)N([C@H](C)CO)C[C@@H](C)[C@@H](CN(C)C(=O)Nc2c(C)noc2C)OCCCC[C@@H](C)O3)cc1	none
COc1ccc2c3c(n(C)c2c1)[C@H](CO)N(C(=O)NC(C)C)CC31CN(Cc2nccs2)C1	none (no result: T cruzi growth-1)
COc1cccc(S(=O)(=O)N(C)C[C@H]2Oc3ncc(C#CCN(C)C)cc3C(=O)N([C@@H](C)CO)C[C@@H]2C)c1	none
CO[C@H]1CN(C)C(=O)c2cc(NC(=O)c3ccccc3F)ccc2OC[C@@H](C)N(C(=O)c2ccccc2F)C[C@@H]1C	none (no result: C diff HTS)
OC[C@@H]1Nc2ccc(C#Cc3ccc(F)cc3)cc2[C@H]2[C@@H]1CCN2Cc1nccs1	T cruzi growth-1 104.1 (no result: C diff HTS) | T cruzi growth-2 98.4 | T cruzi growth-3 105.3 | NIH3T3 tox 36.8 | NIH3T3 tox 2 104.6
C[C@H](CO)N1C[C@H](C)[C@H](CN(C)Cc2ccc3c(c2)OCO3)OCCCC[C@H](C)Oc2ccc(NC(=O)Nc3ccc(F)cc3)cc2C1=O	none
C[C@H](NC(=O)C[C@@H]1C[C@@H]2c3cc(NC(=O)CN(C)C)ccc3O[C@@H]2[C@H](CO)O1)c1ccccc1	none
CCc1csc(N2[C@@H](C#N)[C@H](c3ccc(-c4cccc(F)c4)cc3)[C@@H]2CO)n1	T cruzi growth-1 105 | T cruzi growth-2 103 | T cruzi growth-3 inactive | NIH3T3 tox inactive | NIH3T3 tox 2 inactive
C[C@H](CO)N1C[C@H](C)[C@@H](CN(C)Cc2cccnc2)Oc2cc(-c3ccccc3)ccc2S1(=O)=O	none
OC[C@H]1[C@@H](c2ccc(C#CC3(O)CCCC3)cc2)[C@H]2CN(Cc3cccnc3)CCCCN21	T cruzi growth-1 103 | T cruzi growth-2 inactive | T cruzi growth-3 inactive | NIH3T3 tox inactive | NIH3T3 tox 2 inactive
O=C(NCc1ccc(F)cc1)[C@@H]1[C@@H](CO)[C@@H]2Cn3c(cccc3=O)[C@H]1N2Cc1cccnc1	T cruzi growth-1 100 | T cruzi growth-2 inactive | T cruzi growth-3 inactive | NIH3T3 tox inactive | NIH3T3 tox 2 inactive
CCC(=O)N(C)C[C@H]1Oc2cc(C3=CCCCC3)ccc2S(=O)(=O)N([C@H](C)CO)C[C@@H]1C	none (no result: C diff HTS)
CO[C@H]1CN(C)C(=O)c2cc(NS(=O)(=O)Cc3ccccc3)ccc2OC[C@@H](C)NC[C@H]1C	none (no result: C diff HTS)
COCC(=O)Nc1ccc2c(c1)C(=O)N(C)[C@@H]1CC[C@@H](CC(=O)Nc3ccccc3)O[C@H]1CO2	none
Cc1ccc(S(=O)(=O)N(C)C[C@@H]2OCc3ccccc3-c3ccccc3C(=O)N([C@H](C)CO)C[C@H]2C)cc1	none (no result: C diff HTS)
COc1ccc(NC(=O)N2CC(=O)N3[C@H](CO)[C@H](c4ccc(C5=CCCC5)cc4)[C@H]3C2)cc1	none (no result: T cruzi growth-1)
